Assay outcomes as filed in PubChem BioAssay.
NSD2 inh: inhibitors of human histone methyltransferase NSD2; O96028; NSD2 peptide methylation, AlphaScreen, 120 min; inhibition, % at 12.5 µM; hit rate 0.54% among 310,000; in the data active = inhibition above about 50%
SIRT5 inh: sirtuin-5 (human) deacylase inhibition | Q9NXA8 | Purified SirT5, succinyl-peptide AMC, trypsin-coupled fluorescence | inhibition, % at 15 µM | hit rate 1.1% among 330,000 | AID 652115; in the data active = inhibition above about 15%
Target sequence (Q9NXA8 whole entry, looked up): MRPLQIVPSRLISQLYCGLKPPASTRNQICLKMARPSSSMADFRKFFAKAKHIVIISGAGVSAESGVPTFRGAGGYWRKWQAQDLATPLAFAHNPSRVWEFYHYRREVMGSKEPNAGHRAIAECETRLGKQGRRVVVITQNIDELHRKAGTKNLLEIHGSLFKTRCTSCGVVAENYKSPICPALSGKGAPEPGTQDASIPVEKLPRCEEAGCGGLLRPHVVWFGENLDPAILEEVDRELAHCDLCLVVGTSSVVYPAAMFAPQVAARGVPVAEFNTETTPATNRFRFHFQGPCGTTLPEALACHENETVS
ARNT-TACC3 inh: disrupts binding between human ARNT and TACC3; Q9Y6A5; AlphaScreen His-ARNT PAS-B/GST-TACC3 binding, luminescence; TACC3 fragment carries E629A point mutation; inhibition, % at 9.99 µM; hit rate 0.66% among 390,000; AID 623870;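 active = mean inhibition of replicates at least 50% and at least half of replicates each reaching 50%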;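 also: 0% = complete ARNT plus TACC3 wells and 100% = ARNT alone without TACC3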
CASP6 VEID inh: inhibitors of human caspase-6. purified caspase-6, Z-VEID-R110 cleavage fluorescence. hit rate 0.53% among 350,000. P55212. inhibition, % at 12.5 µM;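 active = mean inhibition across replicates at least about 35%, with every replicate also reaching that limit, limit read from the data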;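 also: 0% = median of neutral control wells and 100% = no fluorescence left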
Target sequence (P55212 24-179 limits assumed): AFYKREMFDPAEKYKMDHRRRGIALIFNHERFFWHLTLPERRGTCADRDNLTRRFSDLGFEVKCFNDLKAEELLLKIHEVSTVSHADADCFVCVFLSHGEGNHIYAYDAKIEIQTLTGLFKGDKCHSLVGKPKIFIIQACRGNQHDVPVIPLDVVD
Target sequence (P55212 194-293 limits assumed): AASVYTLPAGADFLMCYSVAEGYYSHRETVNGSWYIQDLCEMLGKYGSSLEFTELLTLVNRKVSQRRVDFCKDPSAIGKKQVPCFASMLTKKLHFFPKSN
PfHsp90 yeast 2: inhibits growth of yeast expressing Plasmodium falciparum Hsp90; inhibition, % at 9.4 µM; hit rate 0.32% among 310,000; AID 504621; S. cerevisiae expressing PfHsp90, BacTiter-Glo ATP, 48 h; yeast lacking PDR1 and PDR3 efflux regulators;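 active = every replicate shows inhibition above about 80%, whatever the replicate mean, limit read from the data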;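 also: 0% = DMSO neutral controls and 100% = 20 µM radicicol positive controls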
Alpha artifact: AlphaScreen assay artifact in NSD2 counter-screen; shares compounds with NSD2 inh; AlphaScreen artifact counterscreen, preloaded methylated H4 peptide; hit rate 9.4% among 1,500; AC35, µM (series often up to 10 µM), for inactives: at the top dose activity change, negative = signal loss; call rule not given here
Starred values were filed as active, the others as inactive; / = no result shown. Compounds with a hit are over-represented: about 2.1% of the library has one in this group of screens.

SMILES	NSD2 inh	SIRT5 inh	ARNT-TACC3 inh	CASP6 VEID inh	PfHsp90 yeast 2	Alpha artifact
CCCCN1C(=O)C(O)=C(C(C)=O)C1c1ccccc1 (stereo unspecified)	-2	/	-5	/	-25	/
Cc1ccc(NC(=S)N2CCC(NC(=O)c3cccc(F)c3)CC2)cc1	89*	-5	-2	0	22	2%
O=C1c2cccc(NCCCNCCO)c2C(=O)c2cccc(NCCCNCCO)c21	88*	/	49*	-45	36	4.2µM*
CSc1nc(N)nc2c1ncn2CC(=O)NCC(c1ccccc1)c1ccccc1	/	-1	-1	3	-14	/
Cc1cc(C)n2c(Nc3ccc4c(c3)OCCO4)c(-c3ccccn3)nc2n1	/	/	/	-3	/	/
O=C(CCc1nnc(-c2ccccc2)o1)NCc1cc(F)ccc1F	51*	-3	2	-2	-3	6%
CC1(C)C2CCC1(C)C(OC(=O)CSc1nc(N)cc(=O)[nH]1)C2 (stereo unspecified)	80*	/	-4	/	45	-4%
CC(=O)NCCc1nc2ccccc2[nH]1	/	0	-5	-4	36	/
CCN1CCN(CCCNC(=O)c2ccc3c(c2)NC(=O)/C(=C\c2cccc(C)c2)S3)CC1	51*	-3	27	-82	-63	-5%
O=C(CSc1nc(SCC(=O)NCc2ccccc2)n(-c2ccccc2)n1)NCc1ccccc1	81*	1	-35	5	-8	-2%
C[C@H](CO)N1C[C@H](C)[C@H](CN(C)C(=O)Nc2cccc3ccccc23)OCCCC[C@H](C)Oc2ccc(NS(=O)(=O)c3ccc(Cl)cc3)cc2C1=O	/	7	12	3	/	/
CCN(c1ccccc1)S(=O)(=O)c1ccc(OC)c(NC(=O)CNCCc2ccccc2)c1	-1	-1	6	-1	6	/
CCNC(=S)N(CCCN(CC)CC)Cc1cc2cc3c(cc2[nH]c1=O)OCO3	84*	-4	0	-1	2	-7%
Nc1c(C(=O)NCc2ccc(F)cc2)c2nc3ccccc3nc2n1CCCN1CCOCC1	82*	/	-34	/	14	21%
CCN(CC)CCCN(Cc1cc2cc(OC)c(OC)cc2[nH]c1=O)C(=O)Nc1ccccc1	51*	/	3	/	/	0%
CCC(=O)N1[C@H](C(=O)N2CCCCC2)[C@@H](CO)[C@@H]2Cn3c(ccc(-c4cccc(F)c4)c3=O)[C@@H]21	/	-25	/	2	/	/
CCCOc1ccc(/C=C/c2[nH]c(=O)[nH]c(=O)c2[N+](=O)[O-])cc1OCC	2	-5	12	0	1	/
C=CCn1c(NC(=O)c2ccc(Br)o2)c(S(=O)(=O)c2ccccc2)c2nc3ccccc3nc21	83*	/	14	/	-19	0%
O=C(O)/C=C/C(=O)Nc1ccc(SC(F)(F)C(F)(F)C(F)(F)F)cc1	0	-2	-9	0	-6	/
O=C(CN1CCOCC1)NCCNC(=O)CN1CCOCC1	60*	/	-1	/	/	-4%
O=C(C[C@H]1C[C@H]2c3cc(NC(=O)Cc4ccncc4)ccc3O[C@H]2[C@@H](CO)O1)NCc1cccnc1	/	-3	2	2	/	/
COc1ccccc1NC(=O)N[C@@H]1CC[C@@H](CC(=O)N2CCC(Cc3ccccc3)CC2)O[C@@H]1CO	/	4	-7	-3	/	/
O=C(C[C@H]1CC[C@H]2[C@@H](COC[C@@H](O)CN2C(=O)Nc2cccc(Cl)c2)O1)NCCCN1CCOCC1	/	0	2	-1	/	/
O=C(Cc1ccc(Cl)cc1)NCc1ccccc1Cl	-4	1	-9	-4	9	/
C[C@@H]1CN([C@H](C)CO)C(=O)c2cccc(NC(=O)Nc3ccc(C(F)(F)F)cc3)c2O[C@H]1CN(C)C(=O)Nc1ccccc1	/	4	-1	4	/	/
SMILES	NSD2 inh	SIRT5 inh	ARNT-TACC3 inh	CASP6 VEID inh	PfHsp90 yeast 2	Alpha artifact
CN(C)CC(=O)Nc1ccc2c(c1)[C@@H]1C[C@H](CC(=O)N3CCCCC3)O[C@@H](CO)[C@@H]1O2	/	-7	-6	-3	/	/
Cc1ccc(Cl)cc1NC(=O)C[n+]1ccc(Cc2ccc([N+](=O)[O-])cc2)cc1	84*	0	51*	8	-4	-10%
Cc1nnc(N/N=C\c2ccc(-c3ccccc3[N+](=O)[O-])o2)n1N	93*	4	22	15	-2	-8%
O=[N+]([O-])c1ccc(/C=N/NC2=NS(=O)(=O)c3ccccc32)cc1	0	4	3	3	15	/
C[C@H]1CN([C@@H](C)CO)C(=O)c2cc(NS(=O)(=O)c3ccc(F)cc3)ccc2O[C@@H]1CN(C)C	/	-2	3	0	/	/
COCCn1c(N)c(N(Cc2ccccc2)C(=O)c2cc(=O)[nH]c3ccccc23)c(=O)[nH]c1=O	93*	0	-3	2	7	-6%
CCCN1C[C@H](C)[C@H](OC)CN(C)C(=O)c2cc(NS(=O)(=O)c3cn(C)cn3)ccc2OC[C@@H]1C	/	-3	-6	11	/	/
O=C(COc1ncnc2c(Cl)cc(Cl)cc12)N1CCCCC1	53*	-4	0	-1	16	-7%
O=C(OCc1cnc(Cl)s1)c1cccs1	52*	-3	2	-1	-10	2%
CN1CCN(C(=O)C2=C[C@H](C3CC3)C[C@H](OCCCCO)O2)CC1	/	-3	42	0	/	/
O=C1CN(S(=O)(=O)Cc2ccccc2)C[C@H]2[C@@H](c3ccc(C#CC4CC4)cc3)[C@H](CO)N12	/	-4	/	2	/	/
COc1ccc(/C=C2/C(=O)N(c3c(F)c(F)c(F)c(F)c3F)N=C2C)cc1	58*	-1	0	6	-10	2%
Cc1cc(C(=O)COC(=O)c2n[nH]c3ccccc23)c(C)n1C	71*	/	0	/	-12	-2%
C[C@@H](NC(=O)[C@H]1[C@H](CO)[C@H]2Cn3c(ccc(-c4cccnc4)c3=O)[C@@H]1N2C)c1ccccc1	/	-7	-1	-1	/	/
COc1ccccc1CNC(=O)C(NC(=O)Nc1ccccc1)C(C)C (stereo unspecified)	106*	-8	-4	-2	14	-4%
CCc1ccccc1NC(=O)CSc1nc2n[nH]c(C)c2c(=N)n1-c1cccc(OC)c1	58*	-3	13	-9	-5	-4%
O=C(N/N=C/c1ccc([N+](=O)[O-])o1)C(=O)Nc1ccc(C(=O)O)cc1	0	3	10	7	-23	/
Nc1nonc1C(=O)NCCNC(=O)c1ccccc1F	67*	/	-3	/	-16	2%
Cc1ccc(NS(=O)(=O)c2cc(NC(=O)C(C)Oc3ccccc3)ccc2C)c(C)c1 (stereo unspecified)	0	/	-3	/	23	/
Cc1c(C(=O)N2CCN(c3ccccc3)CC2)sc2ncnc(N3CCN(c4ccccn4)CC3)c12	4	-1	5	8	-16	/
Cc1cccnc1NC(=O)c1ccc(S(=O)(=O)N2CC(C)OC(C)C2)cc1 (stereo unspecified)	50*	-14	-4	11	-4	-1%
COc1ccccc1N1CCN(S(=O)(=O)CCNC(=O)c2ccc(Br)o2)CC1	76*	0	8	-2	2	-1%
CC1(C)CC(N=C2C=CC3=NC45CCCCC4CC4=C(CCCC4)N5C3=C2)CC(C)(C)N1 (stereo unspecified)	64*	/	/	/	/	-6%
